SMILES strings stand for the structures. The whole screen tested about 64,000 compounds, of which about 1,900 (3%) were called active.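 How the source made its calls: active means fluorescence rise, raw or as B-score row- and column-corrected plate score, outside the 99.7% band of its plate's samples, either direction; inactive means the rest.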 For the sample, actives were picked, then their nearest neighbours and some compounds at random.

This assay concerns Muscarinic acetylcholine receptor M1. Kind of assay: M1 muscarinic receptor agonists, primary screen, CHO-M1 cells, Fluo-4 calcium, agonist mode (AID 626). The settings on record: Fluo-4 calcium fluorescence, at 10 µM, stronger effect = higher value.
Take `COc1ccc(S(=O)(=O)N2CCCCC2)cc1Br`: the B-score was -0.037 (inactive). With `O=C(c1ccco1)N(Cc1nc2ccccc2c(=O)[nH]1)C1CCCC1` the figure was 1.19 (inactive). With `CCN(CC)c1ccc2oc(=O)c(C)nc2c1` the figure was 19.1 (active). As for `CCCOC(=O)Nc1ccccc1C(N)=O`, the B-score is -0.00513 (inactive). With `Cn1c(=NC(=O)CSCC(=O)N2CCCCC2)sc2ccccc21` the figure was -0.071 (inactive); with `COCC(C)n1c(SCc2ccc(C(=O)OC)o2)nc2ccccc2c1=O` (centres undefined), 1.47 (inactive); with `Fc1ccc2[nH]c3c(N4CCN(Cc5ccc6c(c5)OCO6)CC4)ncnc3c2c1`, 6.32 (inactive).

Turning to `OCc1nc(CO)n(Cc2ccccc2)n1`, the B-score was -0.345 (inactive). For the molecule `Cc1nc(CNS(=O)(=O)c2ccc(Oc3ccccc3)cc2)cs1`, the B-score was 3.97 (active). The result for `CCOC(=O)N1CCC(C(N)=O)CC1` reads -0.221 (inactive); that for `CCOc1ccc2[nH]c(=O)c(CN(Cc3nnnn3CCc3ccccc3)CC3CCCO3)cc2c1` (centres undefined), 1.96 (inactive); that for `CCCOC(=O)c1cc2ccccc2oc1=O`, -0.13 (inactive). The result for `COc1ncnc2c1N=C1CC(C)(C)CC(N)=C1S2` reads 39.7 (active). The result for `O=C(c1ccco1)N1CCN(CC(=O)N(C2CCCCC2)C2CCS(=O)(=O)C2)CC1` (centres undefined) reads 1.21 (inactive); that for `COc1ccc(CC(=O)Nc2nc3n(n2)C(c2ccccc2)CC(=O)N3)cc1OC` (centres undefined), 1.86 (inactive).

`CC(C)c1nc2oc3c(N4CCN(C)CC4)ncnc3c2c2c1CCC2`: the B-score is 0.376 (inactive). With `COc1ccc(-c2c3c(=O)n(C)c(=O)n(C)c3cn2NC(C)=O)cc1` the figure was 0.218 (inactive); with `O=C(Nc1cccc(-c2nnc(-c3ccccc3)o2)c1)C1CCCO1` (centres undefined), 8.44 (active).

In the case of `COc1c(F)c(F)c(-c2csc(N)n2)c(F)c1F`, the B-score was -0.0216 (inactive).

Regarding `COc1ccc(-c2csc(N3CCN(Cc4ccc5c(c4)OCO5)CC3)n2)cc1`, the B-score was -0.173 (inactive).

With `Cn1c(SCC(=O)c2cccs2)nnc1-c1ccco1`, the B-score was -0.304 (inactive). The result for `N#CC1=C(N)C(C#N)(C#N)[C@H](c2ccsc2)[C@H]2COCC=C12` reads 3.35 (active). For the molecule `CCN(CC)c1ccc2cc(C(=O)O)c(=O)oc2c1`, the B-score was 17.2 (active). For `CCN(CC)CCN1C(=O)C(=O)/C(=C(/O)c2ccc(OC)c(OC)c2)C1c1ccccn1` (centres undefined), the B-score was -0.817 (inactive). The result for `CN(C)S(=O)(=O)c1cccc(C(=O)Nc2cccnc2)c1` reads 0.0444 (inactive). With `Cc1ccc(SCCN2C(=O)NC(C)(C)C2=O)cc1` the figure was 0.397 (inactive); with `COC(=O)c1cc(C(=O)CSc2nc(C)cc(C)n2)ccc1O`, -0.00415 (inactive); with `COc1ccc(-c2ccc(-c3noc(-c4ccncc4)n3)c(OC)n2)cc1`, -0.565 (inactive). For the molecule `COCCn1c(CN2CCC(Cc3ccccc3)CC2)nc2c1c(=O)n(C)c(=O)n2C`, the B-score is 3.45 (active). With `COc1ccc(-c2c3c(=O)n(C)c(=O)n(C)c3cn2-c2cccc(OC)c2)cc1` the figure was 0.091 (inactive); with `O=C(Nc1ccccc1C(=O)N1CCOCC1)C1CCC(=O)N1C1CCCC1` (centres undefined), 0.307 (inactive).

As for `CCOC(=O)c1ccc(Nc2cc(C)nc3nc(C)nn23)cc1`, the B-score was -0.0395 (inactive).

Take `CCOc1ccc2[nH]c(=O)c(CN(Cc3nnnn3Cc3ccccc3)CC3CCCO3)cc2c1` (centres undefined): the B-score is 3.01 (active). The result for `Cc1cc(OCCN2CCCC2)ccc1C(C)C` reads -1.57 (inactive); that for `O=C(O)CCC(=O)NCc1ccc2[nH]c3c(c2c1)CCCC3`, 1.3 (inactive); that for `COc1ccccc1Oc1ccc(S(=O)(=O)Nc2cccnc2)cc1`, 14.6 (active). With `C/C(=C(\C#N)C(=O)NCCCN1CCOCC1)N(C)C` the figure was 0.122 (inactive); with `Cc1cc(C)c2cc(CN(Cc3cccs3)Cc3nnnn3CC3CCCO3)c(=O)[nH]c2c1` (centres undefined), -0.2 (inactive).

Regarding `COc1ccc(-c2cn3ccsc3n2)cc1`, the B-score is 0.708 (inactive). Consider `O=C(Nc1ccncc1)c1cc2ccccc2o1`, for which the B-score was -0.306 (inactive).

With `CNC(=O)c1c(NC(=O)c2ccc(S(=O)(=O)N3CCOCC3)cc2)sc2c1CCC2`, the B-score was -0.0829 (inactive). Turning to `O=C(NCCc1ccc2c(c1)OCCO2)c1cc2ccccc2o1`, the B-score was 5.92 (active). With `c1ccc(CSc2nnc(-c3ccco3)n2Cc2ccccc2)cc1` the figure was 1.61 (inactive); with `CCCS(=O)(=O)N1CCC(C(=O)NCCc2ccc(OC)c(OC)c2)CC1`, -0.16 (inactive).

Regarding `O=C(c1ccccc1)c1ccc(OC(=O)N2CCCC2)cc1`, the B-score is -2.34 (active). With `COc1ccccc1CNC(=O)CCCNS(=O)(=O)c1cccc2nsnc12` the figure was -0.144 (inactive); with `CCOc1ccc(NC(=O)Nc2cc(C)on2)cc1`, -2.11 (inactive). In the case of `CCOC(=O)c1c(C2CC2)csc1NC(=O)CSCc1c(C)noc1C`, the B-score was 0.602 (inactive). Turning to `CC(C)n1c(SCC(=O)Nc2ccccc2N2CCCCC2)nc2c1c(=O)n(C)c(=O)n2C`, the B-score is 0.367 (inactive). `O=C1CC(c2ccccc2)CC(O)=C1C=NCCN1CCOCC1` (centres undefined): the B-score is -1.61 (inactive). For the molecule `CC(=O)Nc1ccc(S(=O)(=O)NCCc2ccccc2)cc1`, the B-score was -0.0675 (inactive). With `CCC1(C)Cc2c(sc3nc4n(c(=O)c23)CCCS4)CO1` (centres undefined), the B-score is -0.146 (inactive). For the molecule `CC1CCN(Cc2nc3c(c(=O)n(C)c(=O)n3C)n2CCc2ccccc2)CC1`, the B-score was 0.945 (inactive).

As for `O=C(NCCN1C(=O)C2C3C=CC(C3)C2C1=O)Nc1ccccn1` (centres undefined), the B-score was 0.114 (inactive). `Cc1cc(NC(=O)COc2ccc(Cl)cc2Cl)n(CCC#N)n1`: the B-score is -2.93 (active). Take `C/C(Cl)=C\Cn1c(Nc2cccc(C)c2)nc2c1c(=O)n(C)c(=O)n2C`: the B-score was 0.177 (inactive).

Take `O=C(CSc1nnc(-c2ccco2)n1-c1ccccc1)NCCc1ccccc1`: the B-score is 0.164 (inactive). `CCc1ccc2oc(-c3ccc(N)cc3)nc2c1`: the B-score is 0.427 (inactive). In the case of `N#C/C=C\Oc1ccc(Cl)cc1N`, the B-score is 0.000464 (inactive). On to `O=C(Nc1nc(-c2ccc3c(c2)OCO3)cs1)c1ccncc1`, for which the B-score is 5.34 (active). Take `COc1cccc(N2CC(C(=O)Nc3c(C)cccc3C)CC2=O)c1` (centres undefined): the B-score is -0.0783 (inactive). As for `O=c1c2ccccc2nc(CSc2nnnn2-c2ccccc2)n1-c1ccccc1`, the B-score was -1.38 (inactive). With `CCS(=O)(=O)N1CCCC(C(=O)NCCCN(C)Cc2ccccc2)C1` (centres undefined) the figure was 0.0256 (inactive). As for `CN1CCN(CC(=O)Nc2sc3c(c2C#N)CCC(C(C)(C)C)C3)CC1` (centres undefined), the B-score was -0.211 (inactive).

Values taken from PubChem BioAssay AID626 (Vanderbilt High Throughput Screening Facility, 2007).
